Measurements published in the supplement of paper PMC10720658.
± gives the standard deviation of the averaged measurements.

system: AEK1 (Tb927.3.2440); assay: percent reduction in TR-FRET probe signal relative to DMSO control; higher = stronger displacement of ATP-site probe (binding); conditions: 1 µM; incubation time 1 h

Compound	percent reduction in TR-FRET probe signal [%]
O=C(Nc1ccc(OC(F)(F)F)cc1)c1sccc1NCc1ccnc2ccccc12	-8.08 ± 5.7
C=CC(=O)Nc1cccc(Nc2nc(Nc3ccc(N4CCN(C(C)=O)CC4)cc3OC)ncc2C(F)(F)F)c1	-2.96 ± 7.5
COc1ccccc1-c1cc(Nc2cccc(CS(N)(=O)=O)c2)ncn1	-8.94 ± 6.4
C[C@@H]1COCCN1c1cc(C2(S(C)(=N)=O)CC2)nc(-c2ccnc3[nH]ccc23)n1 (stereo partly drawn)	8.44 ± 6
COc1ccc(-c2cc3c(C)nc(N)nc3n([C@H]3CC[C@H](OCCO)CC3)c2=O)cn1	-8.41 ± 7.5
O=C(NC(NC(=S)Nc1ccc(F)c([N+](=O)[O-])c1)C(Cl)(Cl)Cl)C(c1ccccc1)c1ccccc1 (stereo not drawn)	3.75 ± 8.9
CC[C@@](C)(Nc1ccnc(-c2c[nH]c3ncccc23)n1)C(=O)NCC(F)(F)F [Decernotinib (VX-509)]	-1.74 ± 4.4
CCCS(=O)(=O)Nc1ccc(F)c(C(=O)c2c[nH]c3ncc(Cl)cc23)c1F	-8.04 ± 4.3
O=C(c1ccc(/C=C/c2n[nH]c3ccccc23)cc1)N1CCNCC1	51.6 ± 14
CN1CC[C@H](c2c(O)cc(O)c3c(=O)cc(-c4ccccc4Cl)oc23)[C@H](O)C1 [Flavopiridol (Alvocidib)]	-2.55 ± 4.6
c1cncc(CN2CCC(n3ncc4c(N5CCOCC5)nc(-c5ccc6[nH]ccc6c5)nc43)CC2)c1	6.62 ± 13
Cc1cc(O)c2c(c1)C(=O)c1cccc(O)c1C2=O [Chrysophanic Acid]	6.22 ± 14
CS(=O)(=O)O.N#CC1(c2ccc(NC(=O)c3cccnc3NCc3ccncc3)cc2)CCCC1 [Apatinib]	-2.66 ± 9.6
